The supplement of paper PMC6555819

What follows are sequences tested on VDR:RXRa (NR concentration 270 nM, RXRa partner concentration 90 nM) (assay: PBM binding z-score (relative to random genomic background probes); higher = stronger binding; sequences stand for … in GC…GCGATTGACAGCGTAGAATGAAGG).
Description: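 Protein-binding microarray (Agilent 4x180K custom design, double-stranded 60-nt probes: 5' GC cap, 34-nt variable region, 24-nt constant primer region; full probe sequence given). Purified or IVT nuclear receptor:RXRα heterodimers (3:1 NR:RXRα, mostly 270:90 nM) or homodimers were incubated for 1 h in PBS with 2% milk and no ligand, then detected with Alexa488 antibodies. Fluorescence from o1-orientation probes (~5 replicates averaged) was converted to z-scores against 500 random hg19 background probes. Variable regions are seed direct-repeat (DR0–DR5) sites, all their single-nucleotide variants and half-site ablations.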
ACAAACAGGTGATGAAGGTAACTCAGGCTATCAT gave a PBM binding z-score of 0.56. With GATACAGGGTCAGCTAGAGGCCAGAGTTTGGAAA the PBM binding z-score was 3.36. CGTCCAAGGGCAAAGGTCAGTGAAGAGATGACGG showed a PBM binding z-score of 3.89. TTACCAGGGTGAAGGTCGTTGATCCCTCTGTAGA showed a PBM binding z-score of 1.65. For CCTTGCGGGTCAAGGTTATAGCACGGGTGGTACG, the PBM binding z-score was 2.95. Sequence CCGAGTAGGTTATAGGGCATTCAGGCAACGGTGA has a PBM binding z-score of 0.402. TCAAGTAGGTTACCAATGGGGCATTCAGCTTTCT was tested, and the PBM binding z-score was 0.549. CGAACTAGTTCAGAACAGGACAGTGAAGGATGAT gave a PBM binding z-score of -0.0284. ACTATAAGTTGAGACGAGGGCAACCGATAGGTTG gave a PBM binding z-score of 1.75. With CATACAGGGTCAGCTAGCCCAGAGTAGGGACGGC the PBM binding z-score was 2.52. For GGTGCTAGGTCAGGTTGGTCAGCTAACGGGTACG, the PBM binding z-score was 1.25. TAGCCTAGGTCAGATCGGACCAGTATACGCTATA gave a PBM binding z-score of 0.34. For TCTGCTAGGTCAACGATGGTCAGCTAGTCTGCTA, the PBM binding z-score was 1.43. GGAACGAGGGCGTTCGAGTTGATAGCATGGCGAT showed a PBM binding z-score of 2.22. For CGTCCAAGGTGAGCAGGTCAGTGAAAGCGACGTG, the PBM binding z-score was 0.0617. CCTTACGGGTCACTCCAGGGTATAGCATCGGAGT showed a PBM binding z-score of 3.25. With CCTAGCACGCCAGGGTCACTCAAGCATTTCGCTT the PBM binding z-score was 2.56. With CCAATTAGTTGACCATAAGGGCAACCGAAGCTCG the PBM binding z-score was 0.678. Work on TCTAGTTGGACAAAGGTCACACACTCGAAATGCG yielded a PBM binding z-score of 5.09. CATACAGGGGCAGCTAGGCCAGAGTAGGGACGGC gave a PBM binding z-score of -0.446. Work on CTTCGGAGGACAGAAGGTCAGAGCTGTCCGCTTT yielded a PBM binding z-score of 0.953. In the case of AGTCAAAGTTCATCTAGGGAACGTAAGATATGCT, the PBM binding z-score is reported as 4.73. Sequence AGGCAAAGTTCATCTAGGTAACGTAAGATATGCT has a PBM binding z-score of 4.86. In the case of CCTACTGGGCCACGAAACGTCATTGATTCAGTGA, the PBM binding z-score is reported as -0.697. ATCGAAAGGTCGAGGCGAGTATAGAGAAAGGGAA gave a PBM binding z-score of 2.33. GCTTACGGGTCATAGGTTATAGCATGAATAGAAT was tested, and the PBM binding z-score was 3.91. Work on CAGACTGGGGCAAGGTTACCATAACGCACAGCCA yielded a PBM binding z-score of 0.28. Sequence TCCAGCAGGCCAGAGGGTCACTCAAGAGGTACGG has a PBM binding z-score of 1.34. GCTTGTTGGTCAGTAAAAGGTCACACACCGGTCG gave a PBM binding z-score of 3.86. Work on CCGACTGGGGCATAATGTTACCATAAGCCAGCCC yielded a PBM binding z-score of -0.48. CGTCCAAGGTCAATGTCAGTGAAAGAGACTCGAA showed a PBM binding z-score of 3.45. Sequence CCTGCTGGGCCATTCAGAGGTCATTGATCATATG has a PBM binding z-score of 4.03. Work on ATCTCAAGGTAAGACTCAGTTCAGTGAAGAACGC yielded a PBM binding z-score of 1.27. AGAATGAGGTAAAGATCAGGGAAACAGAATACAT was tested, and the PBM binding z-score was 0.0577. GATACAGGGTCATGGCCAGAGTACGCGTATTGAT showed a PBM binding z-score of 4.83. Work on ATCGAAAGCTCGAAGGTGAGTATACCCACCCGAA yielded a PBM binding z-score of -0.463. GCTCGTTGGTCAGTAAAAGGTCACACACCGGTCG gave a PBM binding z-score of 4.26. TCATATAGGTACAGGTGAAAGTCGAACGATATGA gave a PBM binding z-score of 0.846. ACAGACAGATGATGAAGGTAACTCAGGCTATCAT was tested, and the PBM binding z-score was 0.0494. CCTATTATTTGACCATAAGGGCAACCGAAGCTCG showed a PBM binding z-score of 1.28.
